This is one part of a sample in which hits are shown more often than they occur.
Hedgehog inh: Sonic Hedgehog pathway inhibition; Shh-LIGHT2 Gli-luciferase reporter, 30 h; inhibition, % (no concentration beside the values); 22,000 compounds, 2.1% hits; AID 2313;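 active = mean inhibition across valid replicates above about 65%, limit read from the data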;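 also: pathway switched on by Shh-conditioned medium diluted 1 in 25 in low serum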
MITF inh: blocks MITF activity; TRPM1 promoter luciferase, luminescence, 24 h; inhibition, % (concentration not given with the values); 37,000 compounds, 0.28% hits; in the data active = inhibition above about 85%;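 also: human melanocyte line stably carrying TRPM1 promoter luciferase reporter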
Each line names hits and unclear results; the compound was inactive in the other large screens; ! = repeats disagree.

COc1cc2c(cc1OC)[C@@H]1C(=O)c3ccc4c(c3O[C@@H]1CO2)C=CC(C)(C)O4	MITF inh 99.5
Clc1ccccc1/C=C/C=Nc1ccc(N2CCOCC2)cc1	none
Cc1ccc(OCCSc2n[nH]c3nc4ccccc4n23)cc1	none (no result: Hedgehog inh)
OCCNC(=S)NC12CC3CC(CC(C3)C1)C2	none (no result: Hedgehog inh)
Cc1coc(C)c1C(=O)CC1(O)C(=O)N(CCc2ccccc2)c2ccc(Cl)cc21 (stereo not drawn)	none (no result: Hedgehog inh)
Cc1ccc(NC(=O)CSc2nc3sc4c(c3c(=O)n2-c2ccccc2)CCCC4)c(C)c1	none (no result: Hedgehog inh)
C[C@@H]1O[C@@H](O[C@H]2[C@H](O)[C@@H](O[C@@H]3O[C@H](CO)[C@@H](O)[C@H](O)[C@H]3O)[C@H](O[C@H]3CC[C@@]4(C)C(=CC[C@@H]5C4CC[C@@]4(C)C5C[C@@H]5O[C@]6(CC[C@@](C)(CO)O6)[C@@H](C)[C@@H]54)C3)O[C@@H]2CO)[C@H](O)[C@H](O)[C@H]1O (stereo partly drawn)	none
Cc1ccc(COc2ccc(I)cc2)cc1	none
COc1c2c(cc3oc(=O)ccc13)OC(C)(C)C=C2	none
COc1cc(CO)ccc1OCc1cccc(C(=O)O)c1	MITF inh 93.3 (no result: Hedgehog inh)
COc1ccc(OC)c(NC(=O)c2ccc(CSc3ncnc4nc[nH]c34)cc2)c1	Hedgehog inh 68.4
COc1ccc(OC)c(-n2c(=S)[nH]c3cc(C(=O)NCc4ccc(F)cc4)ccc3c2=O)c1	Hedgehog inh 77.1
CCOC(=O)c1oc2ccccc2c1CO	Hedgehog inh 97.2
Nc1nc(Cl)nc2c1ncn2C1OC(CO)[C@H](O)[C@H]1F (stereo partly drawn)	none
Nc1nc(Cl)nc2c1ncn2C1C[C@@H](O)C(CO)O1 (stereo partly drawn)	Hedgehog inh 71.8
C=CCN1C(=O)C2(C(C#N)=C(N)Oc3c2c(=O)oc2ccccc32)c2ccccc21 (stereo not drawn)	none
c1ccc(-c2cnc3nonc3n2)cc1	Hedgehog inh 82.4
COc1ccc(NC(=O)Nc2ccc3c(c2)C(=O)N([C@@H](C)CO)C[C@@H](C)[C@H](CN(C)Cc2ccc(Oc4ccccc4)cc2)O3)cc1	none
Cc1cc2ncc(-c3ccccc3)nc2cc1C	none
Cc1ccc(-c2nc3ccccc3[nH]2)cc1NC(=O)COc1ccccc1[N+](=O)[O-]	MITF inh 85.6 (no result: Hedgehog inh)
CSc1nc(C)nc(N/C=C(\C#N)S(=O)(=O)c2ccc(C)cc2)n1	none (no result: Hedgehog inh)
Cc1ccc(S(=O)(=O)/C(C#N)=C/Nc2cc(C(F)(F)F)cc(C(F)(F)F)c2)cc1	Hedgehog inh 101.2
N#CC1=C(N)Nc2c(c(=O)oc3ccccc23)C1c1ccc(Br)cc1 (stereo not drawn)	Hedgehog inh 72.4
CCOC(=O)c1oc2ccc(C=NC(C)(C)C)c(Cl)c2c1C	none
COc1cc(C(=O)N=C2C(C)=CC(=O)C=C2C)cc(OC)c1OC	none (no result: Hedgehog inh)
O=S(=O)(Cc1nc(-c2ccccc2Cl)cs1)c1cccs1	none
CC(=O)C1C(=O)C2C3c4c[nH]c5cccc(c45)CC3C(C)(C)N2C1=O (stereo not drawn)	none
C/C=C(\CO)C(=O)O[C@H]1[C@H](O)[C@@H](C(=O)OC)O[C@@H]2C[C@H]3OC(n4cnc5c(N)ncnc54)[C@H](OC)[C@H]3O[C@]21O (stereo partly drawn)	none
O=C1CC2(CCCC2)C(=O)N1c1cc(C(F)(F)F)cc(C(F)(F)F)c1	none
Cc1ccc(S(=O)(=O)c2c(C)nn(C(C)(C)C)c2OC(=O)c2ccccc2Br)cc1	none (no result: Hedgehog inh)
COc1cc(CO)ccc1OCC(=O)Nc1ccccc1F	none (no result: Hedgehog inh)
CC(C)(C)c1cc(/C=C(\C#N)C(N)=S)cc(C(C)(C)C)c1O	Hedgehog inh 105.9, MITF inh 90.8
C[C@@H]1CN([C@H](C)CO)C(=O)c2cc(NC(=O)Nc3ccc4c(c3)OCO4)ccc2O[C@@H]1CN(C)Cc1ccc(Oc2ccccc2)cc1	Hedgehog inh 92.2
O=C(CSc1nc2sc3c(c2c(=O)n1-c1ccccc1)CCC3)N1CCC(c2noc3ccc(F)cc23)CC1	none (no result: Hedgehog inh)
N#CC(C#N)=C(N)/C(C#N)=C/c1cc(O)c(O)c(O)c1	Hedgehog inh 76.2
Cc1ccc(-c2nc3ccccc3[nH]2)cc1NC(=O)COc1cccc([N+](=O)[O-])c1	none (no result: Hedgehog inh)
COc1ccc(CC(N)C(=O)N[C@H]2[C@@H](O)[C@H](n3cnc4c(N(C)C)ncnc43)O[C@@H]2CO)cc1 (stereo partly drawn)	Hedgehog inh 97.1, MITF inh 92.1
COc1ccc(NC(=O)Nc2ccc3c(c2)C(=O)N([C@@H](C)CO)C[C@@H](C)[C@@H](CN(C)Cc2ccc(Oc4ccccc4)cc2)O3)cc1	Hedgehog inh 94.0
O=C(c1ccccc1)c1ccc(-c2ccccc2)cc1	none
COc1ccc(-n2c(=S)[nH]c3cc(C(=O)NC4CCCC(C)C4C)ccc3c2=O)c(OC)c1 (stereo not drawn)	none
COc1ccc(OC)c(NC(=O)COc2ccc(C(=O)Nc3ccc(Cl)cc3)cc2)c1	none (no result: Hedgehog inh)
O=C(Cn1c(=O)oc2ccccc21)Nc1sc2c(c1C(=O)O)CCCC2	none (no result: Hedgehog inh)
OC(COc1ccc(F)cc1)(c1ccc(Cl)cc1)c1ccc(Cl)cc1	Hedgehog inh 74.6
C[C@@H]1O[C@@H](O[C@H]2[C@H](O)[C@@H](O)[C@H](O[C@H]3[C@H](O[C@H]4CC[C@@]5(C)C(=CC[C@H]6C7C[C@@H]8O[C@]9(CC[C@@](C)(CO[C@@H]%10O[C@H](CO)[C@@H](O)[C@H](O)[C@H]%10O)O9)[C@H](C)C8[C@@]7(C)CCC65)C4)O[C@H](CO)[C@@H](O)[C@@H]3O)O[C@@H]2CO)[C@H](O)[C@H](O)[C@H]1O (stereo partly drawn)	Hedgehog inh 97.2 (no result: MITF inh)
CC(c1ccco1)N(C(=O)c1sc2ccccc2c1Cl)c1ccccn1 (stereo not drawn)	none (no result: Hedgehog inh)
C[C@@H]1CCCCO[C@H](CN(C)Cc2ccc3c(c2)OCO3)[C@@H](C)CN([C@H](C)CO)C(=O)c2cc(NC(=O)Nc3ccc4c(c3)OCO4)ccc2O1	none (no result: Hedgehog inh)
Cc1nc(N)nc(CSc2ccccc2)n1	none
CC(=O)C1C(=O)[C@@H]2[C@H]3c4c[nH]c5cccc(c45)C[C@H]3C(C)(C)N2C1=O (stereo partly drawn)	Hedgehog inh 77.0
O=S(=O)(Cc1ccc(Cl)cc1)CC(O)COc1ccc(F)cc1 (stereo not drawn)	none
CCc1nc2c(cnn2-c2ccccc2)c(=O)n1CCc1ccccc1	none
COc1ccccc1N1CCN(C(=O)CN(c2cc(Cl)ccc2OC)S(C)(=O)=O)CC1	none (no result: Hedgehog inh)
C[C@@H]1CCCCO[C@@H](CN(C)Cc2ccc3c(c2)OCO3)[C@@H](C)CN([C@H](C)CO)C(=O)c2cc(NC(=O)Nc3ccc4c(c3)OCO4)ccc2O1	Hedgehog inh 67.8
COc1ccc2c(c1OC)C(=O)N1c3ccccc3N=C(c3ccc(Br)cc3)CC21 (stereo not drawn)	none
C[C@@H]1CN([C@H](C)CO)C(=O)c2cc(NC(=O)Nc3ccc4c(c3)OCO4)ccc2O[C@H]1CN(C)Cc1ccc(Oc2ccccc2)cc1	none (no result: Hedgehog inh)
COc1cc(S(=O)(=O)NCc2cccnc2)ccc1Br	none (no result: Hedgehog inh)
Cn1c(=N)n(CCCOc2ccc(F)cc2)c2ccccc21	none
CN(C)Cc1ccc(C(=O)Oc2ccc(C(C)(C)C)cc2)cc1	none (no result: Hedgehog inh)
CN1CCN(CCCN2c3ccccc3Sc3ccc(Cl)cc32)CC1	Hedgehog inh 75.2!
CC1C(c2ccccc2)CC(C(=O)O)C1(C)C (stereo not drawn)	none
O=C1c2ccccc2C(=O)N1CC12CC3CC(CC(C3)C1)C2	none (no result: Hedgehog inh)
COc1ccc(OC)c(-n2c(=S)[nH]c3cc(C(=O)N4CCC(C(N)=O)CC4)ccc3c2=O)c1	none
